Most compounds without a hit are left out; they make up all but 3.7% or so of the library.
RGS4 inhibitor: inhibitors of human regulator of G protein signaling 4; P49798; AID 504845; Potency, µM (series often up to 114 µM), without a hit: top-dose activity change, negative = inhibition, usual class: inhibitors; Transcreener GDP fluorescence polarization, RGS4-accelerated GTP hydrolysis; actives 0.039% (n = 390,000); also: potency is read from the fitted curve at half-maximal effect; % is scaled to controls: 0 for no effect and ±100 for the full control effect; nearly all actives have a fitted effect of over 75% in size
Target sequence (P49798 whole entry, looked up): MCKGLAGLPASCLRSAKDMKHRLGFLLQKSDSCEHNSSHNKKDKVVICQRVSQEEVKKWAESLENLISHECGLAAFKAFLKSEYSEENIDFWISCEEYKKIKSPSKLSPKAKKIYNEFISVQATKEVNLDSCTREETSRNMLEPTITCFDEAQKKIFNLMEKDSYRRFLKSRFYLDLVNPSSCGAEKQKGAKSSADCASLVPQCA
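MLSMR compounds (23 nl, pin-transferred) preincubated 10 min at room temperature with a 500nM (2x) first reagent, then RGS4 at 900nM (2x) plus Transcreener GDP mix added; fluorescence polarization (620/688 nm) read before and after 90 min at 30 °C.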
BRCA1 expr act: increases BRCA1 expression; MCF7-BRCA1-FFLuc reporter, luminescence, 48 h; response scale: scaled: vehicle 0%, 10 µM genistein 100%; actives 1.1% (n = 380,000); Potency, µM (top dose mostly 46.1 µM), without a hit: top-dose activation, hits mostly activators; AID 624202; also: potency is read from the fitted curve at half-maximal effect; nearly all actives have a fitted effect of over 80% in size
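MCF7-BRCA1-FFLuc, 2000 cells/well; 2 h attach, 37 °C/5% CO2; compound 48 h; luciferase substrate 15 min; luminescence end-point. Norm. to genistein 10 microM max activation and DMSO; concentration-response curves fitted.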
DRD3 agonist: agonists of human D3 dopamine receptor; max activation, %; P35462; AID 652048; actives 0.58% (n = 410,000); D3R DiscoveRx beta-arrestin cells, luminescence, 90 min; in the data active = max activation above about 30%; also: 0% is about no effect
Target sequence (P35462 whole entry, looked up): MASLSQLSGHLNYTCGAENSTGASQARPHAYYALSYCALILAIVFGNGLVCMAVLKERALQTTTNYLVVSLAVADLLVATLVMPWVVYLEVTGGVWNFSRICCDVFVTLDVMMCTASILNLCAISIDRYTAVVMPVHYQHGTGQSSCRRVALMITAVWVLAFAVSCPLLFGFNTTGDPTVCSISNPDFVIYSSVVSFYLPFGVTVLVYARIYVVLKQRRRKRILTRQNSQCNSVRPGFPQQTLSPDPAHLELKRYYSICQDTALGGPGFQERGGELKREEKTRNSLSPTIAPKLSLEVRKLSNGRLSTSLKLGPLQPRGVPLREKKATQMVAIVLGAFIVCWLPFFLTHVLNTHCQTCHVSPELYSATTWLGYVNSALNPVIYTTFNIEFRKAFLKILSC
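Agonist mode: compounds and dopamine controls were applied to plated cells for 90 min at 37 degrees C after an overnight attachment at 1500 cells/well. Luminescent read-out followed 30 - 60 minutes at room temperature with DiscoveRx detection reagent.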
PTHR1 agonist: agonists of human PTHR1 parathyroid hormone receptor; Q03431; HEK293 GP2 PTHR1 cells, GloSensor cAMP luminescence, 1 h; Potency, µM (highest dose often 115 µM), inactives show top-dose activation, usual class: activators; actives 0.075% (n = 410,000); also: potency is read from the fitted curve at half-maximal effect; nearly all actives have a fitted effect of over 55% in size
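HEK-293-derived GP2 cells expressing PTHR1 and a GloSensor cAMP reporter, 3,000/well, plated overnight, given luciferin plus IBMX (each 0.5 mM as added) for 1 h at 37 °C, then compound for 1 h at 37 °C. Luminescence was read after 15 min at room temperature.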
DRD3 antagonist: antagonists of human D3 dopamine receptor | actives 2.5% (n = 360,000) | P35462 | max response, negative = inhibition, % | AID 652054 | D3R cells, DiscoveRx beta-arrestin luminescence, antagonist mode; hits give low values; in the data active = max response below about -50%; inconclusive = no clear call, values can overlap the other calls; also: % is scaled to controls: 0 for no effect and ±100 for the full control effect
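Cells plated overnight at 1500 cells/well, then exposed to library compounds with dopamine controls for 90 minutes at 37 degrees C. DiscoveRx reagent added for 30–60 minutes at room temperature; luminescence read, quantitative HTS format.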
B2AR arrestin: beta2AR (human) beta-arrestin recruitment activity; beta-arrestin recruitment to beta2AR, cell-based reporter; Potency, µM (highest dose often 46.1 µM), inactives show at the highest dose activation, hits mostly activators; AID 492947; actives 0.02% (n = 330,000); P07550;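 also: potency is read from the fitted curve at half-maximal effect; 0% = DMSO controls and full agonism = EC100 isoproterenol or metaproterenol; nearly all actives have a fitted effect of over 65% in size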
* marks the source's active call; other numbers are inactive results; i = inactive; ? = inconclusive; . = no result given; [ ] = another dose, or the depositor's remark. Unless noted, calls follow the shape of the dose curve; as a rule, active = well fitted curve in the direction sought with a large enough effect; inconclusive = small, poorly fitted or top-dose-only effect, or another doubt; inactive = no such curve, though single readings can be large; an effect the other way counts as inactive or inconclusive.

SMILES	RGS4 inhibitor	BRCA1 expr act	DRD3 agonist	PTHR1 agonist	DRD3 antagonist	B2AR arrestin
CCn1c(C)cs/c1=N\S(=O)(=O)c1ccccc1	10.4%	-11.2%	-13.7	-7.8%	-22.4	-0.6%
CCC1CCCCN1CCCNC(=O)c1csc2c1CCCCC2 (stereo not drawn)	-3.6%	-21.5%	2.2	i	-5.1	0.0%
COc1ccc(Cn2c(SCc3cc(C)ccc3C)nc3cc(OC)c(OC)cc3c2=N)cc1	-23.1%	9.2%[1.84 µM]	43.7*	-42.5%	0.0	-0.1%
CCOc1ccc2oc(C(=O)Nc3ccc4c(c3)OCO4)c(C)c2c1	5.9%	2.82µM*	-8.9	-20.1%	4.3	0.4%
COc1ccc(Sc2ccc(-c3nc4cnccn4c3NC3CCCCC3)cc2OC)cc1	-2.4%	-12.9%	45.8*	i	48.5	0.1%
COc1ccc(NC(=O)CCc2c(C)nc3nc(CNC(=O)OC(C)(C)C)nn3c2C)cc1OC	9.5%	.	7.9	i	.	.
Cc1cn([C@H]2C[C@H](O)[C@@H](CNC(=O)[C@H](N)C3CC3)O2)c(=O)[nH]c1=O	.	-0.3%	2.9	-9.6%	-13.4	.
O=C(c1[nH]c(C(F)(F)F)nc1-c1ccccc1)N1CCCN(Cc2ccc(F)cc2)CC1	.	12.1%	6.2	-20.4%	28.8	.
Cc1ccc(NC(=O)CCCc2ccccc2)nc1	26.7%	11.2µM*	-13.8	i	-14.3	0.1%
Cc1ccc(C(=O)NNC(=O)CSc2nnc(-c3ccncc3)n2C)cc1	4.4%	4.4%	-8.1	-2.9%	-75.4*	-0.4%
CCCCCCSc1ccc(-c2nc3cnccn3c2NC2CCCCC2)cc1	.	0.6%	3.3	-8.8%	-3.7	.
Nc1nc(N)n(-c2ccccc2)c(=Nc2ccccc2)n1	16.1%	5.8%	4.4	i	5.9	0.2%
CCOC(=O)c1cnn(-c2ccc(OC)cc2)c1C1CCN(C(=O)OC(C)(C)C)CC1	-11.2%	-12.7%	2.6	-94.4%	.	.
COC(=O)C1CCN(Cc2nnc(-c3ccccc3)o2)CC1	-6.0%	-9.0%	81.1*	i	19.4	-0.7%
CCOC(=O)N1CC(C)N(CC(O)CN2CCOCC2)CC1C (stereo not drawn)	-2.9%	2.9%	-3.5	-2.0%	0.8	.
CCc1ccc([C@@H]2CC=C(C(=O)O)[C@H](c3ccc(C(C)(C)C)cc3)N2S(=O)(=O)c2ccc(C)cc2)cc1	-3.1%	-51.4%	31.3*	-19.8%	26.7	2.1%
CCCOC1CCCN(C(=O)c2ccc(OC)c(OC3CCN(C(C)C)CC3)c2)C1 (stereo not drawn)	-10.6%	-5.6%	-12.7	-18.7%	-19.5	3.0%
COc1cccc(C(C#N)N2CCCCC2)c1O (stereo not drawn)	-9.0%	-25.7%	5.2	i	-73.6*	-0.4%
CN(C)CCNC(=O)c1onc(CSc2nc3ccccc3[nH]2)c1C(=O)NCCN(C)C	-5.9%	20.5%	12.4	i	-28.5	-0.8%
CC(C)(C)OC(=O)[C@H](Cc1ccccc1)NC(=O)c1[nH]cnc1C(=O)Nc1ccccc1F	.	-66.5%	3.4	i	-20.3	.
Cc1ccc(NC(=O)c2ccc(OC(=O)C(C)Oc3ccc(Cl)cc3C)cc2)cc1 (stereo not drawn)	-7.0%	5.01µM*	-5.0	i	-4.9	-0.6%
O=[N+]([O-])c1cc(S(=O)(=O)N2CCCCC2)ccc1NCCCN1CCOCC1	-12.8%	0.7%	2.1	i	-10.9	0.1%
Cc1ccc(S(=O)(=O)NC(=O)C2(C)CCN2C(=O)c2ccccc2CCc2ccccc2)cc1 (stereo not drawn)	.	0.3%	6.0	-26.0%	-1.6	.
CC(=O)NS(=O)(=O)c1ccc(N=NN2CCCCC2)cc1	-14.4%	19.9%	-5.2	-5.8%	-10.7	-0.7%
N#C/C(=C\c1cc(Br)c(O)c(Br)c1)c1nc2ccccc2c(=O)[nH]1	8.8%	.	-10.7	i	.	.
SMILES	RGS4 inhibitor	BRCA1 expr act	DRD3 agonist	PTHR1 agonist	DRD3 antagonist	B2AR arrestin
CCCCOc1ccc(C(=O)N2CCC(C)CC2)cc1	-10.4%	61.1%	-6.8	-9.3%[57.5 µM]	-1.6	-0.1%
COc1ccc(C(=O)NCCn2cc(SCC(=O)NCc3ccco3)c3ccccc32)cc1	-23.2%[11.4 µM]	42.2%	3.8	-4.8%[57.5 µM]	-69.0*	-0.3%
OCCO[C@@H]1[C@@H](O)[C@H](O)[C@@H](CO)O[C@@H]1O	.	.	7.4	.	.	.
O/N=C/CCn1c(=S)sc2ccccc21	-40.9%	0.7%	-7.9	i	-50.6*	0.3%
Cn1c(CNC(=O)C(Cc2ccccc2)NC(=O)c2cccc(F)c2)cc(=O)n(C)c1=O (stereo not drawn)	-22.0%[56.9 µM]	24.0%	3.7	i	0.6	-0.7%
COC(=O)Cc1c(O)ccn(CCc2c[nH]c3ccccc23)c1=O	5.0%	-2.4%	0.3	-10.4%	1.7	0.0%
Cc1ccc(-n2c(=O)[nH]c3cc(C(=O)NC4CCN(Cc5ccccc5)CC4)ccc3c2=O)cc1	-33.4%	-12.6%	-6.6	i	-92.9*	-0.1%
CCC1CCCCN1S(=O)(=O)c1ccc(C(=O)Nc2nnc(-c3ccccc3Cl)o2)cc1 (stereo not drawn)	-7.2%	-67.9%	8.4	-13.9%[57.5 µM]	-85.9*	-0.3%
Cc1ccc(C)c(NC(=O)c2nn(C)c3c2CS(=O)(=O)c2ccccc2-3)c1	6.5%	-24.0%	5.0	-0.8%	.	.
O=c1[nH]cnc2cc(-c3ccccc3)sc12	-9.6%	2.82µM*	3.6	-18.8%	15.2	0.2%
CSc1ccccc1OCc1cc(C(=O)N(C)Cc2ccc(C)o2)no1	?	11.2µM*	3.6	-59.7%	-5.6	-1.0%
Fc1ccc(CN2CCN(c3ncccn3)CC2)cc1	-27.2%	3.1%	50.8*	i	-17.2	0.4%
COc1ccc2sc(-c3ccc(SC)cc3)c(C#CCO)c2c1	-24.5%	-35.5%	62.0*	-92.1%	112.0	0.0%
CC1CCC(NC(=O)CCNC(=O)c2ccc(Br)cc2)CC1 (stereo not drawn)	11.4%	4.47µM*	-6.3	-6.8%	0.0	0.3%
Cc1cccc(N=Nc2ccc(O)c3ncccc23)c1	21.3%	-79.4%	-1.6	i	-100.7*	0.0%
CCc1nc2c(OCc3ccc(C(F)(F)F)cc3)cccn2c1N(C)C(=O)c1ccc(OC)cc1	.	-42.5%	-11.9	-21.5%	?	.
COc1cc(CNC(=O)C2CC2)ccc1OCc1ccccc1	21.7%	12.6µM*	0.4	-7.6%	2.0	-0.8%
CC(=O)c1ccc(Nc2nc(C(C)N)cs2)cc1 (stereo not drawn)	.	17.1%	0.1	-18.3%	-22.6	.
CCOC(=O)c1c(NC(=S)NNS(=O)(=O)c2ccc(Br)cc2)sc2c1CCCCC2	-47.9%	-10.3%	2.5	-33.1%	12.1	0.0%
O=C(NCc1ccc(Cl)cc1)C1C2C=CC3(CN(Cc4cccnc4)C(=O)C13)O2 (stereo not drawn)	24.5%	6.6%	2.8	i	7.6	-0.5%
Cc1nc2scc(-c3ccccc3)c2c(=O)n1N	-13.0%	13.1%	5.3	-24.6%[57.5 µM]	-15.0	0.4%
